The record followed here is PubChem BioAssay AID1259318 (Sanford-Burnham Center for Chemical Genomics, 2017).

Screen size: about 370,000 compounds; about 3,000 (0.81%) were called active. The list comes from a sample in which actives are over-represented; it also holds similar structures and randomly drawn compounds. A number with no mark means an inactive call.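 How the source made its calls: active means activity above about 14% (limit read from the data; passing the limit was not always enough); inactive means the rest.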

Chain of Nuclear receptor subfamily 1 group D member 1 (Homo sapiens) (P20393 whole entry, looked up): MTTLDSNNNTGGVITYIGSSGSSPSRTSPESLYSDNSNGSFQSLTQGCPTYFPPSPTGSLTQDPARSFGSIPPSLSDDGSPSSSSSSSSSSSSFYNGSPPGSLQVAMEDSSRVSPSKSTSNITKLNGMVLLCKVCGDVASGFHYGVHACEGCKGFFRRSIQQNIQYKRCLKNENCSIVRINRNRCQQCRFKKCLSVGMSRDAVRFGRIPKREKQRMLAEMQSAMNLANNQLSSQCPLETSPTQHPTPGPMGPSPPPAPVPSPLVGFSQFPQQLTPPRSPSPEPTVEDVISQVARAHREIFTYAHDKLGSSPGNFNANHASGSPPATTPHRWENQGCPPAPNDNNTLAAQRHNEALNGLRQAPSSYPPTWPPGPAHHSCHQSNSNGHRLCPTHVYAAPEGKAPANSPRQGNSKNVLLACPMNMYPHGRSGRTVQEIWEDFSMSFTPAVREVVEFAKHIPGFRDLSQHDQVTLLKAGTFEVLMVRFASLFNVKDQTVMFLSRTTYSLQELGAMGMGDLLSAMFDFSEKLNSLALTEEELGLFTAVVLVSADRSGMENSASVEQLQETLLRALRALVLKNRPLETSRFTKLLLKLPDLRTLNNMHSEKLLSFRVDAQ

This test has as its target Nuclear receptor subfamily 1 group D member 1 (Homo sapiens) (UniProt P20393). As to the kind of experiment: modulators of Rev-erb alpha DNA binding, primary screen, biochemical, FITC-DNA, fluorescence polarization, uHTS (AID 1259318).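 Further: 0% = DMSO wells with 35 nM protein and 100% = DMSO wells with 750 nM protein.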 Particulars: Rev-erbα–FITC-DNA binding, 90 min, at 10 µM, stronger effect = higher value. A general note: Fluorescence polarisation rises when a labelled molecule tumbles more slowly, as on binding a larger partner.
`CCOC(=O)C1CCN(C(=O)C(C)(C)NC(=O)Nc2ccc(F)c(F)c2)CC1`: the activity is -2.08%.

On to `COC(=O)CN1C(=O)C(C)(C)Oc2ccc(C(=O)Nc3cccc(OC)c3)cc21`, for which the activity is 6.32%.

For the compound `Oc1ccc2ccc3cccc[n+]3c2c1`, the activity was 34.3% (active).

Take `CCCc1nnc(NC(=O)CCC(=O)NC2CC2)s1`: the activity was -1.12%.

As to `COc1ccc(CCNc2nc3ccc(C)cc3n3cnnc23)cc1OC`, the activity is 41.9% (active).

As for `O=C(Nc1ccc(F)cc1)C1CCCN(S(=O)(=O)c2ccc(-n3cnnn3)cc2)C1` (centres undefined), the activity is 4.65%.

For the compound `CCOC(=O)c1cn[nH]c1NC(=S)Nc1ccccc1`, the activity is -3.54%.

On to `CCCCOc1ccc(N(CC(=O)NC(C)C)C(=O)CCC(=O)Nc2ccccn2)cc1`, for which the activity is -9.8%.

Take `O=C1Nc2ccccc2C1=NN=Cc1ccco1`: the activity was -0.74%.

Turning to `c1ccc(-c2ccnc3nc(-n4cccc4)nn23)cc1`, the activity is -4.06%.

As for `Cc1cc(C)c(/C=C2\C(=O)Nc3ccccc32)[nH]1`, the activity was 22.7% (active).

Turning to `FCOC(C(F)(F)F)C(F)(F)F`, the activity is 2.75%.

As to `COc1ccc(-n2c(SCC(=O)Nc3ccc(C)c(Cl)c3)nc3ccccc3c2=O)cc1`, the activity is -4.51%.

For `Cc1sc2ncnc(N3CCC(C(=O)Nc4nc5ccc(Cl)cc5s4)CC3)c2c1C`, the activity is 42.2% (active).

On to `Cc1nonc1NC(=O)CSc1nc2ccccc2cc1C#N`, for which the activity is 39.8% (active).

As to `Cc1cc(Nc2cccc(C)c2C)n2ncnc2n1`, the activity is 0.88%.

On to `O=C(Nc1cccc(Cl)c1)OC1CC2CC1[C@H]1CCCCN1[C@H]2Cc1ccccc1` (some centres undefined), for which the activity is 0.26%.

In the case of `Cc1ccc2nc(C)c3c(c2c1)N(c1ccccc1)CC3`, the activity is 8.49%.

For `Cc1c(Br)cc(C(=O)N2CCCCCC2)c(C)c1C`, the activity is -0.12%.

Take `COc1ccc(N(Cc2ccc(N(C)C)cc2)C(=O)c2ccc(S(C)(=O)=O)cc2)cc1`: the activity was -2.66%.

With `CC1OC(O[C@H]2/C=C/C=C/C=C/C=C/C=C/C=C/C=C/[C@H](C)[C@@H](O)[C@@H](C)[C@H](C)OC(=O)CC(O)CC(O)CCC(O)C(O)CC(O)CC3(O)C[C@H](O)C(C(=O)O)C(C2)O3)C(O)[C@H](N)C1O` (some centres undefined), the activity is 1.39%.

With `COc1ccc(CCNC(=O)CSc2nnc(-c3cccc(F)c3)o2)cc1OC`, the activity was 6.95%.

For the compound `CCC1Nc2ncnc(N3CCN(c4ccccc4)CC3)c2N(Cc2ccc(Cl)cc2)C1=O` (centres undefined), the activity is -0.29%.

As for `CC(=O)c1cc2c(cc1NC(=O)Cn1nc(-c3ccc(F)cc3)ccc1=O)OCO2`, the activity is 1.35%.

Take `CCOC(=O)NC(=O)CSc1nnc(SCCC(=O)O)s1`: the activity was 0.79%.

`CCC1(C)NC(=O)N(CC(=O)N2CCN(c3cccc(Cl)c3)CC2)C1=O` (centres undefined): the activity is -2.92%.

For `Cc1ccc2c(C(=O)CN3CCCC3)c(C)[nH]c2c1`, the activity was -0.66%.

For the compound `COc1ccc(S(=O)(=O)N2CCOCC2)cc1C(=O)NC1CCCCC1`, the activity was -1.23%.

With `COc1ccc(-c2nc3n(c(=O)c2C#N)CCS3)c(OC)c1`, the activity was 0.62%.

For the compound `O=C(NCc1ccc(Cl)cc1)c1cc(=O)nc2sc(-c3ccccc3)nn12`, the activity is 7.32%.

As to `CCc1ccc2c(c1)NC(=O)C2(C)Cc1ccc(OC(F)(F)F)cc1` (centres undefined), the activity was 4.7%.

As for `O=C(Nc1ccccc1F)c1ccccc1-c1ccccc1`, the activity was 8.73%.

`CCc1ccccc1NC(=O)c1cc(-c2ccc3c(c2)OCO3)on1`: the activity was 21.2% (active).

As to `O=C(CN1CCCc2ccccc21)NCc1ccc(F)cc1`, the activity was 0.36%.

In the case of `CCCNC(=O)Nc1ccc2c(c1)C(=O)N(C)[C@H]1CC[C@H](CC(=O)NCC3CCCCC3)O[C@@H]1CO2`, the activity was 119% (active).

Consider `C=CCNC(=O)c1ccc2c3n(nc2c1)-c1ccc(C)cc1CO3`, for which the activity was 0.44%.

On to `Cc1cc(NCc2cccnc2)no1`, for which the activity was 2.81%.

Take `CCN1C(=O)/C(=C\N2CCN(c3cccc(Cl)c3)CC2)SC1=S`: the activity is 877% (active).

As to `NCC[C@@H](O)C(=O)N[C@@H]1C[C@H](N)[C@@H](O[C@H]2O[C@H](CN)[C@@H](O)[C@H](O)[C@H]2O)[C@H](O)[C@H]1O[C@H]1O[C@H](CO)[C@@H](O)[C@H](N)[C@@H]1O`, the activity is -0.91%.

In the case of `COc1ccc(Cc2nnc(NC(=O)c3ccc(OC)cc3OC)s2)cc1`, the activity is 45.2% (active).

Turning to `Cc1ccc(S(=O)(=O)NCC(=O)N2CCN(c3ccccn3)CC2)cc1`, the activity was -1.9%.

Turning to `CCC(=O)Nc1ccc2c(c1)C(=O)N(C)[C@H]1CC[C@H](CC(=O)NCCOC)O[C@@H]1CO2`, the activity was 9.28%.

In the case of `CCOC(=O)C1CCN(C(=O)C(C)(C)NC(=O)Nc2ccccc2Cl)CC1`, the activity is -6.49%.

With `COc1ccc(Cl)cc1-n1c(C)cc(C(=O)OCC(=O)N2CC(=O)Nc3ccccc32)c1C`, the activity was -0.59%.

For `COCCCNC(=O)Cn1cc(/C=C(\C#N)C(=O)N2CCN(c3ccccc3)CC2)c2ccccc21`, the activity is 1.28%.

`COc1ccc(CCC(C)N2CCc3ccccc3C2)cc1` (centres undefined): the activity was 1.36%.

Turning to `COC(=O)c1cccc(Cn2ccc3ccc(-c4ccc5ccn(C(=O)C6CCCCC6)c5c4)cc32)c1`, the activity was 33.7% (active).

Turning to `CCOC(=O)C1=CN(Cc2ccc(Br)cc2)S(=O)(=O)N(C)C1C` (centres undefined), the activity is -0.38%.

With `Cc1cccc(C(=O)Nc2ccccc2C(=O)NCc2cccnc2)c1`, the activity was 0.06%.

For the compound `Cc1ccc(N(C(=O)Cc2cccs2)C2C=CS(=O)(=O)C2)cc1Cl` (centres undefined), the activity was 8.02%.

As to `CN(Cc1nc(-c2cnccn2)no1)Cc1n[nH]c2c1CCCCC2`, the activity was -2.14%.

`Cc1cc(Br)ccc1NC(=O)c1sc2ncn(CC(=O)N3CCN(c4ccccn4)CC3)c(=O)c2c1C`: the activity was 58.2% (active).

On to `Cc1ccc(-n2c(SCC(=O)NCCC3=CCCCC3)nc3n[nH]c(C)c3c2=N)cc1Cl`, for which the activity is 34.3% (active).

For `CC(C)NC(=O)CCCn1c(=S)[nH]c2cc3c(cc2c1=O)OCO3`, the activity was -1.56%.

On to `COc1ccc(CCNC(=O)CSc2nc(C)nc3c2oc2ccccc23)cc1OC`, for which the activity is -3.78%.

In the case of `CC1(C)C2CC[C@]3(C)C(C(=O)C=C4[C@@H]5C[C@@](C)(C(=O)O)CC[C@]5(C)CC[C@]43C)[C@@]2(C)CC[C@@H]1O` (some centres undefined), the activity was -5.93%.

Consider `O=C(Nc1cc(Cl)cc(Cl)c1)OCCN1CCCC12CCC(c1ccccc1)CC2` (centres undefined), for which the activity is -2.58%.

For `Cc1ccc(NS(=O)(=O)c2cc3c(cc2Br)NC(=O)CO3)cc1C`, the activity was 23.4% (active).

Regarding `CC(C)C[C@@H]1Cc2[nH][nH]c(=O)c2[C@H](CCc2ccccc2)O1`, the activity was -3.25%.

Turning to `COc1ccc(CNC(=O)C2CCN(C(=O)c3ccco3)CC2)cc1`, the activity was -1.19%.

Take `CCOC(=O)c1ccc(NC(=O)Cn2cnc3cc(C)c(C)cc32)cc1`: the activity was 1.51%.

Take `CCNC(=O)CC1C(=O)N(c2ccc(OC)cc2)C(=O)N1CCOC` (centres undefined): the activity was -2.32%.

As to `CC(C)(C)c1ccc(/C=C2\SC(=O)N=C2N)cc1`, the activity is 0.2%.

As to `O=C(NCCCc1ccccc1)[C@H](Cc1ccccc1)NC1(C(=O)NCCc2c[nH]c3ccccc23)CCC1`, the activity was 1.61%.

In the case of `Cc1cc(NC(=O)CSC2=NS(=O)(=O)c3cc(Cl)ccc3N2)no1`, the activity was -5.75%.

`COc1cc(OC)c2c(-c3cccc(-c4cccc(N)c4)c3)cc(=O)oc2c1`: the activity was -9.12%.

On to `COC(=O)C12C=C3CC(c4ccccc4)=C3C(=O)N1Cc1[nH]c3ccccc3c1C2` (centres undefined), for which the activity was -0.17%.

In the case of `COC(=O)c1ccccc1N=Nc1c(C)[nH][nH]c1=O`, the activity was 3.84%.

With `CCN(CC)CCCC(C)Nc1ccnc2cc(Cl)ccc12` (centres undefined), the activity is -0.22%.

In the case of `CCOc1ccc(C2NC(=S)NC3=C2CCc2ccccc23)cc1` (centres undefined), the activity is 7.82%.

Regarding `O=C(Nn1c(SCc2ccc([N+](=O)[O-])cc2)nc2ccccc2c1=O)c1ccc(F)cc1`, the activity is 0.27%.

In the case of `CCCCN1CCN(C(=O)c2ccc3c(c2)NC(=O)C(C)(C)O3)CC1`, the activity is -3.01%.

As to `CCC(C)C1(C2CCCC2)NC(=O)NC1=O` (centres undefined), the activity is 16.3% (active).

For the compound `COc1ccc(C(=O)OCc2cc(=O)n3ccsc3n2)cc1F`, the activity was 3.21%.

As for `COc1ccc(S(=O)(=O)N2CCOCC2)cc1C(=O)Nc1nc2ccccc2s1`, the activity was 46.8% (active).

For `Cc1ccc(NS(=O)(=O)c2ccc(-c3ccc(=O)[nH]n3)o2)c(C)c1`, the activity is 1.28%.

On to `O=C1NS(=O)(=O)c2ccccc21`, for which the activity is 4.73%.

Take `CCCCCC(=O)Nc1ccc(-c2cn3cccnc3n2)cc1`: the activity is -0.67%.

Consider `COc1ccc(-n2ncc3c(N4CCc5ccccc54)ncnc32)cc1`, for which the activity was 56.3% (active).

For the compound `COc1cccc(NS(=O)(=O)c2ccc3[nH]cc(C(=O)NCCCOC(C)C)c(=O)c3c2)c1`, the activity is 5.55%.

In the case of `CCCCCCSc1ccc([C@@H]2[C@H]3C(=O)N(CC)C(=O)[C@H]3[C@]3(C(=O)OC)CCCCN23)cc1`, the activity is -1.1%.

Take `COc1ccc(S(=O)(=O)N2CCOCC2)cc1NC(=O)CSc1ncnc2ccccc12`: the activity is -2.02%.

Turning to `C#CCNc1nc(C(C)C)nc2c1nnn2Cc1ccccc1F`, the activity is 2.17%.

As for `COCCn1c(C)cc(C(=O)COC(=O)/C=C/c2cccc(OC)c2)c1C`, the activity was 6.09%.

Take `COc1cc(OC)cc(-c2c(C#Cc3ccsc3)c3cc(-c4ccc(OC)cc4F)ccc3n2C)c1`: the activity is -0.12%.

On to `Cc1cc(C#N)c(SCC(N)=O)nc1-c1ccc(F)cc1`, for which the activity is -0.55%.

In the case of `COc1ccc(CCNc2cc(C)nc3c(-c4ccc(Cl)cc4)c(C)nn23)cc1OC`, the activity is 7%.

With `CC(=O)Nc1sc2c(c1C(c1cccc(F)c1)N1CCN(CCO)CC1)CCCC2` (centres undefined), the activity is -4.11%.

In the case of `COc1ccc(-c2noc(CCCC(=O)NC3CCCC3)n2)cc1OC`, the activity is -0.42%.
